The source of these data is publication PMC5540273 (PLoS ONE, 2017).

Test systems include CDK8; CDK9; CDKL1; CDKL2; CDKL3; CDKL5; CHEK1; CHEK2; CIT; CLK1.
What all share (details): concentration: 1 μM, replicates: in singlicate; n = 1
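Also: KINOMEscan kinase panel screen.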

On to `O=C(Nc1ccccc1F)NC1CCN(c2ccnc(Nc3ccc(F)cc3)n2)CC1` [GSK1379800], for which the “%Inh” value in the assay with CDK8 is recorded as 51%; in the assay with CDK9 it was 0%; in the assay on CDKL1, 0%; with CDKL2, 17%; with CDKL3, 0%; in the assay with CDKL5, 0%. Further, the “%Inh” value in the assay with CHEK1 amounted to 0%; in the assay on CHEK2, 0%; in the assay with CIT, 0%; in the assay with CLK1, 9%.
Consider `Cc1occc1-c1ncc(OC[C@@H](N)Cc2c[nH]c3ccccc23)cc1-c1ccc2[nH]nc(C)c2c1.O=C(O)C(F)(F)F` [GSK682037], for which the “%Inh” value was 25% in the assay on CDK8; 22% with CDK9; 11% with CDKL1; 43% with CDKL2; 0% in the assay on CDKL3; 0% with CDKL5. For the same compound, the “%Inh” value came out at 0% in the assay with CHEK1, 0% with CHEK2, 99.1% with CIT and 32% in the assay on CLK1.
On to `COc1cccc(C(=O)Nc2cccc(Oc3ccc4nc(NC(=O)C5CC5)cn4n3)c2)c1`, for which the “%Inh” value in the assay on CDK8 was 38%; in the assay on CDK9 it was 0%; with CDKL1, 58%; in the assay with CDKL2, 26%; with CDKL3 it was 7%; in the assay with CDKL5, 0%. Also, the “%Inh” value amounted to 15% in the assay with CHEK1, 0% in the assay with CHEK2, 96.5% in the assay on CIT and 30% in the assay with CLK1.
On to `Cl.Cl.NCC(NCc1ccc(-c2ccnc3[nH]ccc23)s1)c1ccccc1` (stereo not shown) [GSK1321565], for which the “%Inh” value turned out to be 39% in the assay with CDK8; 0% with CDK9; 0% in the assay with CDKL1; 13% with CDKL2; 0% in the assay with CDKL3; 0% in the assay on CDKL5. Besides, the “%Inh” value in the assay with CHEK1 is recorded as 0%; with CHEK2 it was 33%; in the assay on CIT, 93%; with CLK1, 89%.
For `CN1CCN(CCCNc2nccc(-c3c(-c4ccc(F)cc4)nn4cc(C(F)(F)F)ccc34)n2)CC1` [GW621581], the “%Inh” value in the assay on CDK8 turned out to be 19%; in the assay on CDK9, 0%; with CDKL1, 0%; in the assay with CDKL2, 21%; in the assay on CDKL3, 0%; with CDKL5 it was 0%. The “%Inh” value in the assay on CHEK1 is recorded as 10%; in the assay with CHEK2, 0%; in the assay with CIT it was 71%; with CLK1, 21%.
Turning to `CNC(=O)c1ccccc1Nc1nc(Nc2ccc(N3CCOCC3)cc2)ncc1Cl.Cl` [GSK1576028], the “%Inh” value came out at 1% in the assay with CDK8; 27% in the assay on CDK9; 36% with CDKL1; 35% in the assay on CDKL2; 0% with CDKL3; 0% with CDKL5. The “%Inh” value stood at 65% in the assay on CHEK1, 91.3% in the assay with CHEK2, 26% in the assay with CIT and 99.5% in the assay on CLK1.
For the compound `O=c1[nH]cc(-c2ccc(N3CCOCC3)cc2)c2sc(-c3cn[nH]c3)cc12` [GSK2276055], the “%Inh” value in the assay on CDK8 is recorded as 0%; in the assay on CDK9 it was 71%; in the assay on CDKL1 it was 11%; in the assay with CDKL2, 0%; with CDKL3, 0%; in the assay on CDKL5 it was 0%. The “%Inh” value is 0% in the assay on CHEK1, 14% with CHEK2, 92.1% with CIT and 90% in the assay on CLK1.
Consider `CC(C)c1nc(-c2cccc(NS(=O)(=O)c3c(F)cccc3F)c2F)c(-c2ccnc(Nc3ccc(N4CCOCC4)nc3)n2)s1` [GSK2008607], for which the “%Inh” value worked out at 14% in the assay on CDK8; 93% with CDK9; 54% with CDKL1; 99.3% in the assay with CDKL2; 4% with CDKL3; 90.2% in the assay on CDKL5. The “%Inh” value in the assay with CHEK1 amounted to 0%; in the assay with CHEK2 it was 60%; with CIT it was 95.1%; with CLK1, 0%.
Turning to `CCCCc1nn2ncccc2c1-c1ccnc(Nc2ccc(N3CCN(C)CC3)cc2)n1` [GW684941], the “%Inh” value was found to be 26% with CDK8; 0% in the assay on CDK9; 22% in the assay on CDKL1; 99.3% in the assay on CDKL2; 66% in the assay on CDKL3; 0% with CDKL5. Further, the “%Inh” value is listed as 0% in the assay with CHEK1, 13% in the assay on CHEK2, 30% in the assay on CIT and 8% in the assay with CLK1.
Turning to `COc1ccc(CNC(=O)NC2CCN(c3ccnc(Nc4ccc(F)cc4)n3)CC2)cc1` [GSK1379788], the “%Inh” value is reported as 45% in the assay with CDK8; 0% in the assay with CDK9; 9% in the assay on CDKL1; 22% with CDKL2; 0% with CDKL3; 0% in the assay on CDKL5. The “%Inh” value in the assay on CHEK1 was 0%; in the assay on CHEK2, 34%; with CIT, 28%; in the assay with CLK1, 13%.
